Measured values: PubChem BioAssay
“And” between values parts separate entries of the source, which are not always exact repeats. Equal values may be shown once.

test: basal HepG2 mitochondrial membrane potential changes, profiling panel, cell-based, JC-1 fluorescence, 24 h, 100 nL compound (AID 1167); details: higher = more signal; also: test concentration not given here

Row | Structure (SMILES) | z-score
1 | COC(=O)C1=C(C)N(Cc2ccccc2)[C@]23O[C@](C(=O)OC)(C(=O)N2[C@@H]1c1ccccc1)[C@@H](C(=O)OC)[C@H]3C(=O)OC | 0.345 and 0.106
2 | CO[C@@H]1COC(=O)CC=C[C@H](C)COC(=O)[C@H](C)NC(=O)CC=C[C@H]1C | 1.04
3 | COC(=O)C1=C(C)N(Cc2ccccc2)C2=C(C(C)=O)[C@H](c3ccccc3)[C@@](O)(C(=O)OC)C(=O)N2[C@@H]1c1ccccc1 | 3.1 and 0.826
4 | C[N+](C)(C)CCCCNC(=O)[C@H]1C[C@H]2C(=O)N[C@@H](CCCC[N+](C)(C)C)C(=O)N2[C@H]1c1cccc(OCCO)c1 | -1.2 and -0.91
5 | CCOC(=O)NN=C1C[C@@H](O)[C@@H](O)[C@@H]2[C@@H]3C(=O)N(Cc4ccc5c(c4)OCO5)C(=O)[C@@H]3CC[C@@H]12 | 0.598
6 | C[N+](C)(C)CCCCNC(=O)[C@H]1C[C@H]2C(=O)N[C@@H](CCCC[N+](C)(C)C)C(=O)N2[C@H]1c1ccc(O)cc1 | -0.982 and -1.85
7 | O=c1n(-c2ccccc2)c(=O)n2n1CC[C@@H]1C(=NOC[C@@H](O)COCc3ccco3)[C@H]3O[C@H]3[C@@H](O)[C@@H]12 | -0.16 and -1.1
8 | C=C[C@@H](C)[C@H](O)c1ccc(O)c2ccccc12 | -1.66 and -1.91
9 | COC(=O)C1=C(C)N(Cc2ccccc2)C2=C(C(C)=O)C[C@@](O)(C(=O)OC)C(=O)N2[C@@H]1c1ccccc1 | 0.931 and 0.372
10 | CCC[C@@H]1C[C@@]1(CCC)[C@@H](NC(=O)c1ccc(-c2ccccc2)cc1)c1cccc(Cl)c1 | -0.93 and 2.74
11 | C=CCN(CCCC)C(=O)C1N(CCOCCO)C(=O)C2C(C(=O)O)C3C=CC21O3 (stereo not given) | -0.419 and -0.964
12 | C=CCN(Cc1ccccc1)C(=O)C1N(CCOCCO)C(=O)C2C(C(=O)O)C3C=CC21O3 (stereo not given) | 0.341 and -0.0276
13 | C=CC[C@@H](O)c1ccc(O)c2ccccc12 | -2.14 and -2.66
14 | CO[C@@H]1C=CCC(=O)N2CCC[C@H]2C(=O)OC[C@H](C)C(=O)OC[C@H]1C | 0.872
15 | CN1C(=O)C2CC=C([C@H]3Oc4ccccc4S(=O)(=O)N4CCC[C@@H]34)CC2C1=O (stereo not given in full) | -0.649 and 0.00971
16 | CCOC(=O)c1ccc(NC(=O)O[C@H]2[C@H](OC(=O)Nc3ccccc3)[C@@H](OC(=O)Nc3ccccc3)[C@@H](OC)O[C@@H]2CO)cc1 | -1.05 and -0.323
17 | C=CCN(Cc1ccccc1)C(=O)C(c1cccs1)N(C(=O)/C=C\C(=O)O)c1c(Cl)cccc1CO (stereo not given) | -0.267 and -0.148
18 | CC(CO)N1C(=O)[C@@H]2C3C(=O)OCCC=C[C@H]3OC23C=CCN(CCN2CCOCC2)C(=O)[C@@H]13 (stereo not given in full) | -0.41 and -1.09
19 | CO[C@H]1COC(=O)CC=C[C@@H](C)COC(=O)[C@@H](OCc2ccccc2)C=C[C@@H]1C | 0.952
20 | CCCC[C@@H]1CN2[C@@H](CC[C@@H](C)[C@@H]2c2ccc(Br)cc2)C(=O)O1 | -0.48 and 0.127

Row | Structure (SMILES) | z-score
21 | CCN1C(=O)[C@H]2[C@H]3[C@H](O)[C@H](O)CC(=NOC[C@@H](O)COCc4ccco4)[C@@H]3CC[C@H]2C1=O | -0.48 and -0.487
22 | C=CCN(CCCCC)C(=O)C(c1cccs1)N(C(=O)/C=C\C(=O)O)c1ccc(CCO)cc1 (stereo not given) | -0.087 and 0.966
23 | C=CCN(C(=O)C1N(c2c(Cl)cccc2CO)C(=O)C2C(C(=O)O)C3C=CC21O3)c1ccc(OC)cc1 (stereo not given) | -0.877 and 0.862
24 | C=CCN(CCCC)C(=O)C1N(C(C)(C)CO)C(=O)C2C(C(=O)O)C3C=CC21O3 (stereo not given) | -0.553 and -0.548
25 | C=C[C@@H](C)[C@@H](O)c1ccc(OCCO)cc1 | 0.299 and 1.09
26 | C=CCN(CCCCC)C(=O)C1N(C(C)(C)CO)C(=O)C2C(C(=O)O)C3C=CC21O3 (stereo not given) | -0.66 and -1.15
27 | CCOC(=O)[C@@H]1CC2O[C@]23C[C@@H]1C(=O)N1CCC[C@@H]1[C@H]3O[Si](C)(C)C(C)(C)C (stereo not given in full) | -0.904 and -1.08
28 | CCOC(=O)C[C@H]1[C@H](OC(=O)c2ccccc2-c2ccccc2)[C@@H](NC(=O)Cc2ccc(OC)cc2)c2cc(OCCCO)ccc2N1C(=O)Cc1ccc(OC)cc1 | 3.07 and 0.376
29 | COC(=O)CC=C[C@@H](C)[C@@H](CO)NS(=O)(=O)c1ccc(C)cc1 | -0.328 and 0.817
30 | C[N+](C)(C)CCCCCCNC(=O)[C@@H]1C[C@@H]2C(=O)N[C@@H](CCCC[N+](C)(C)C)C(=O)N2[C@@H]1c1ccc(O)cc1 | -0.367 and -1.19
31 | COC(=O)C1=C(C)N(Cc2ccccc2)C2=C3C(=O)CCC[C@@H]3[C@@](O)(C(=O)OC)C(=O)N2[C@@H]1c1ccccc1 | 1.07 and -0.0794
32 | O=C1C[C@]2(c3ccc([N+](=O)[O-])cc3)C(=O)N(Cc3ccccc3)c3cc(CO)ccc3[C@H]2N1C1CCCCC1 | -0.236 and 0.352
33 | CC(C)=CCCC(C)=CCON=C1C[C@@H](O)[C@@H](O)[C@@H]2[C@@H]3C(=O)N([C@@H](C)c4ccccc4)C(=O)[C@@H]3CC[C@H]12 | 0.374
34 | C[C@@H]1CC[C@H]2C(=O)NC[C@@H](O)CN2[C@H]1c1ccc(Br)cc1 | -0.606 and 0.493
35 | COc1ccc(O[C@H]2C=C[C@@H](c3ccccc3)O[C@@H]2COC(=O)CCC(C)=NO[C@H](C)c2cn([C@H](CO)Cc3ccccc3)nn2)cc1 | -0.796 and -0.898
36 | C=CCN(CCCC)C(=O)C(c1cccs1)N(C(=O)/C=C\C(=O)O)c1c(Cl)cccc1CO (stereo not given) | -0.25 and -0.417
37 | CC(CO)N1C(=O)[C@@H]2C3C(=O)OCCC=C[C@H]3OC23C=CCN(c2ccc(Cl)cc2)C(=O)[C@@H]13 (stereo not given in full) | 0.242 and 0.0111
38 | C=CCN(C(=O)C(c1cccs1)N(CCOCCO)C(=O)/C=C\C(=O)O)C(C)(C)C (stereo not given) | 1.07 and 0.991
39 | C=C[C@H](OC)[C@@H](O)c1ccc(O)c(F)c1 | -0.914 and 0.658
40 | CC(CO)N1C(=O)[C@@H]2C3C(=O)OCCC=C[C@H]3OC23C=CCN(C(C)(C)C)C(=O)[C@@H]13 (stereo not given in full) | -0.985 and -1.27
